# Experimental data published in publication PMC11062922 (Nature Chemical Biology, 2023).
# Read-outs that look alike come from different tables or passages of the source.
# Key:
# Set-up in all cases: species or system human, MV4-11 + K-562 + COLO205 + SK-N-BE2 + OVCAR-8
# CDK10 = conditions: read-out: apparent Kd; compound concentrations:100 nM and 1000 nM (sheet 'Samples'); n = 1
# CDK16 = conditions: read-out: apparent Kd, n = 1
# CDK17 = conditions: read-out: apparent Kd, n = 1
# CDK1 = conditions: read-out: apparent Kd; compound concentrations:100 nM and 1000 nM (sheet 'Samples'); n = 1
# CDK2 = conditions: read-out: apparent Kd, n = 1
# CDK4 = conditions: read-out: apparent Kd; compound concentrations:100 nM and 1000 nM (sheet 'Samples'); n = 1
# CDK5 = conditions: read-out: apparent Kd; compound concentrations:100 nM and 1000 nM (sheet 'Samples'); n = 1
# CDK6 = conditions: read-out: apparent Kd; compound concentrations:100 nM and 1000 nM (sheet 'Samples'); n = 1
# CDK7 = conditions: read-out: apparent Kd; compound concentrations:100 nM and 1000 nM (sheet 'Samples'); n = 1
# CDK9 = conditions: read-out: apparent Kd; compound concentrations:100 nM and 1000 nM (sheet 'Samples'); n = 1
# ICK = conditions: read-out: apparent Kd; compound concentrations:100 nM and 1000 nM (sheet 'Samples'); n = 1
# SLK = conditions: read-out: apparent Kd; compound concentrations:100 nM and 1000 nM (sheet 'Samples'); n = 1
# CDC42 = conditions: read-out: apparent Kd, compound concentrations: 100 nM and 1000 nM (sheet 'Samples'), n = 1
# CSNK1A1 = conditions: read-out: apparent Kd; compound concentrations: 100 nM and 1000 nM (sheet 'Samples'), CATDS: 0.11767767323313399; n = 1
# CSNK1D = conditions: read-out: apparent Kd; compound concentrations: 100 nM and 1000 nM (sheet 'Samples'), CATDS: 0.430543569866988; n = 1
# CSNK1E = conditions: read-out: apparent Kd; compound concentrations: 100 nM and 1000 nM (sheet 'Samples'), CATDS: 0.24847771886196199; n = 1
# FLT3 = conditions: read-out: apparent Kd; compound concentrations: 100 nM and 1000 nM (sheet 'Samples'), CATDS: 0.12792168712312599; n = 1
# GAK = conditions: read-out: apparent Kd; compound concentrations: 100 nM and 1000 nM (sheet 'Samples'), CATDS: 0.12375475758879401; n = 1
# RIOK2 = conditions: read-out: apparent Kd; compound concentrations: 100 nM and 1000 nM (sheet 'Samples'), CATDS: 0.107134967231821; n = 1
# NUAK1 = conditions: read-out: apparent Kd; compound concentrations: 100 nM and 1000 nM (sheet 'Samples'), CATDS: 0.20890182477098199; n = 1
# NUAK2 = conditions: read-out: apparent Kd; compound concentrations: 100 nM and 1000 nM (sheet 'Samples'), CATDS: 0.14838950263404099; n = 1
# STK3 = conditions: read-out: apparent Kd; compound concentrations: 100 nM and 1000 nM (sheet 'Samples'), CATDS: 0.13207546439769999; n = 1
# STK4 = conditions: read-out: apparent Kd; compound concentrations: 100 nM and 1000 nM (sheet 'Samples'), CATDS: 0.136772712102746; n = 1
# DJA1 = tested on: T1, DJA1; conditions: read-out: apparent Kd; compound concentrations: 100 nM and 1000 nM (sheet 'Samples'), CATDS: 0.11539226669729399; n = 1
# T1 construct: gene DNAJA1
# HSP90AA1 = conditions: read-out: apparent Kd; compound concentrations: 100 nM and 1000 nM (sheet 'Samples'), CATDS: 0.12399635685572399; n = 1
# HSP90B1 = conditions: read-out: apparent Kd; compound concentrations: 100 nM and 1000 nM (sheet 'Samples'), CATDS: 0.12934168659945999; n = 1
# HSPE1 = conditions: read-out: apparent Kd; compound concentrations: 100 nM and 1000 nM (sheet 'Samples'), CATDS: 0.19606542414911901; n = 1
# PGK1 = conditions: read-out: apparent Kd; compound concentrations: 100 nM and 1000 nM (sheet 'Samples'), CATDS: 0.21364088639266299; n = 1
# PKM = conditions: read-out: apparent Kd; compound concentrations: 100 nM and 1000 nM (sheet 'Samples'), CATDS: 0.14448823643602399; n = 1
# GSK3A = conditions: read-out: apparent Kd; compound concentrations: 100 nM and 1000 nM (sheet 'Samples'), CATDS: 0.36357302595777402; n = 1
# [1] = compound concentrations:100 nM and 1000 nM (sheet 'Samples')
smiles,measurement,setting,value
COc1ccc(F)cc1C(=O)c1cnc(NC2CCN(S(C)(=O)=O)CC2)nc1N [RO4517872-000],potency estimated from few doses,CDK10,915 nM
same,potency estimated from few doses,CDK16; [1],74.1 nM
same,potency estimated from few doses,CDK17; [1],75.1 nM
same,potency estimated from few doses,CDK1,402 nM
same,potency estimated from few doses,CDK2; [1],62.7 nM
same,potency estimated from few doses,CDK4,1200 nM
same,potency estimated from few doses,CDK5,221 nM
same,potency estimated from few doses,CDK6,1680 nM
same,potency estimated from few doses,CDK7,1460 nM
same,potency estimated from few doses,CDK9,246 nM
same,potency estimated from few doses,ICK,347 nM
same,potency estimated from few doses,SLK,1280 nM
CCc1nn2ncccc2c1-c1ccnc(NC2CC2)n1 [GW683768X],potency estimated from few doses,CDC42; CATDS: 0.112066673449154,1390 nM
same,potency estimated from few doses,CSNK1A1,1200 nM
same,potency estimated from few doses,CSNK1D,95.2 nM
same,potency estimated from few doses,CSNK1E,230 nM
same,potency estimated from few doses,FLT3,948 nM
same,potency estimated from few doses,GAK,1040 nM
same,potency estimated from few doses,RIOK2,1610 nM
CC(C)=Cc1cccc2c1/C(=N/Nc1ccc(S(N)(=O)=O)cc1)C(=O)N2 [GW396574X],potency estimated from few doses,"CDK16; compound concentrations: 100 nM and 1000 nM (sheet 'Samples'), CATDS: 0.172165115049177",778 nM
same,potency estimated from few doses,"CDK2; compound concentrations: 100 nM and 1000 nM (sheet 'Samples'), CATDS: 0.26435202316191703",366 nM
same,potency estimated from few doses,NUAK1,539 nM
same,potency estimated from few doses,NUAK2,1080 nM
same,potency estimated from few doses,STK3,1470 nM
same,potency estimated from few doses,STK4,1330 nM
Cn1cc(C2=C(c3c4n(c5ccccc35)CCCC4)C(=O)NC2=O)c2ccccc21 [RO0318259-000],potency estimated from few doses,CDC42; CATDS: 0.12762221298853901,1480 nM
same,potency estimated from few doses,DJA1,1920 nM
same,potency estimated from few doses,HSP90AA1,1590 nM
same,potency estimated from few doses,HSP90B1,1440 nM
same,potency estimated from few doses,HSPE1,644 nM
same,potency estimated from few doses,PGK1,561 nM
same,potency estimated from few doses,PKM,1130 nM
CCN1CCC(CC(=O)Nc2n[nH]c3nc(-c4cccs4)c(Br)cc23)CC1.O=C(O)[C@H](O)[C@@H](O)C(=O)O [SB-739245-AC],potency estimated from few doses,"CDK16; compound concentrations: 100 nM and 1000 nM (sheet 'Samples'), CATDS: 0.32554244195376097",802 nM
same,potency estimated from few doses,"CDK17; compound concentrations: 100 nM and 1000 nM (sheet 'Samples'), CATDS: 0.31469055739513202",861 nM
same,potency estimated from few doses,GSK3A,647 nM
